Bioassay records: PubChem BioAssay, National Center for Advancing Translational Sciences (NCATS)
D2 antag = D2 dopamine receptor (human) antagonism | HEK293 TREx D2 cells, calcium flux, dopamine EC80 | AID 485344 | hit rate 2% among 340,000 | P14416 | inhibition, % at 10 µM; in the data active = inhibition above about 30%; inactive = below that, where a call was filed; note: 0% is about no effect
Target sequence (P14416 whole entry, looked up): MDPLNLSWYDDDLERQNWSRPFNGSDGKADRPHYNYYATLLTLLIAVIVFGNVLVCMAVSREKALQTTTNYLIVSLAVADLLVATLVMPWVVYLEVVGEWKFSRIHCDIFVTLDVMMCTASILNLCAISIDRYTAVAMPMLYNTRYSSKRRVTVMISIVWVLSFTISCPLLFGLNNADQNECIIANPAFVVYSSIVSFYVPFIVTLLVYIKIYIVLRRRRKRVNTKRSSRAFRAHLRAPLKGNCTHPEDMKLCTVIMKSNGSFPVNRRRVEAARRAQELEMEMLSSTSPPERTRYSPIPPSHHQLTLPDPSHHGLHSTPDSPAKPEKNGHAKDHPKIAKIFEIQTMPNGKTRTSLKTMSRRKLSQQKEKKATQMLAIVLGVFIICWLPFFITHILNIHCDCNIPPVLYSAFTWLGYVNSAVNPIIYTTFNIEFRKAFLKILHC
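Measurement of antagonist activity uses fluorescent calcium dye in inducible HEK293 T-REx D2 cells: 10 s baseline, compound addition with 180 s read, EC80 dopamine addition with a further 180 s read.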
D2 ag-1 = D2 dopamine receptor (human) agonism. AID 485358. hit rate 0.53% among 340,000. HEK293 T-REx D2 cells, calcium flux agonist mode. P14416. activation, % at 2 µM;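 active = activation over 3 SD above normal in the single-dose calcium agonist read, cut at about 30% in these data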; note: 0% is about no effect
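Calcium-flux readout, 1 cycle/sec over 180 s following compound pin transfer, in inducible HEK293 Trex D2 cells (force-coupled); dopamine controls included. Positive calcium responses during this window marked compounds as potential agonists.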
D2 PAM-1 = human D2 receptor positive allosteric modulation; DiscoveRx D2 beta-arrestin cells, luminescence, 90 min; 100% = 57 uM dopamine signal; AID 624464; potentiation, % (test concentration not listed); hit rate 0.23% among 360,000; in the data active = potentiation above about 50%; inconclusive = mostly about 30% to 49%
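PathHunter beta-arrestin assay in DiscoveRx D2 cells. Compounds were added with an EC20 of dopamine (50 nM final) for 90 min at 37 deg C. Luminescence was read 1 h after detection reagent, with 57 uM dopamine as the EC100 control.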
D2 ag-2 = human D2 receptor agonism in beta-arrestin assay | hit rate 0.084% among 360,000 | DiscoveRx PathHunter D2 beta-arrestin, luminescence, 90 min; 100% = 57 uM dopamine signal | activation, % (test concentration not listed) | P14416; in the data active = activation above about 40%; inconclusive = between about 15% and that limit
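Agonist mode: compounds alone added to overnight-plated D2 PathHunter cells for 90 min at 37 C, with 57 uM final dopamine (EC100) defining full response. Beta-arrestin recruitment detected by chemiluminescent reagent, read after 1 h at ambient temperature.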
D2 PAM-2 = positive allosteric modulators of human D2 dopamine receptor; HEK293 T-REx D2, calcium flux, EC20 dopamine potentiation; potentiation, % at 10 µM; hit rate 0.34% among 340,000; AID 485347;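 active = potentiation over 3 SD above the plate norm, cut at about 30% in these data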; note: 0% is about no effect
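Calcium flux readout, no-wash dye, 1 read/s. Inducible HEK293 Trex D2 line, overnight 30 C. Compound alone 180 s (agonist flags), then EC20 dopamine, another 180 s to score potentiation.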
* = called active by the depositor; ? = inconclusive; . = no result given. Only some compounds are listed: those with a hit (about 2.4% of all), similar ones and a draw of the others.

SMILES | D2 antag | D2 ag-1 | D2 PAM-1 | D2 ag-2 | D2 PAM-2
COc1ccccc1C(CNC(=O)c1ccco1)N1CCCC1 (stereo not drawn) | 37* | 1 | -10 | -5 | -13
O=[N+]([O-])c1ccc(C2Nc3cccc4cccc(c34)N2)cc1 | -19 | 1 | 80* | ? | 4
COC(=O)CCC(=O)N1CCCC(C(=O)c2cc(F)ccc2F)C1 (stereo not drawn) | 14 | 0 | 2 | 5 | -2
CCCCCOP(=O)(OCCCCC)C1(NS(=O)(=O)c2ccccc2)C=CC(=O)c2ccccc21 (stereo not drawn) | -6 | -1 | 90* | ? | 5
Cc1cccc(-c2nc(C)c(CCNC(=O)C(=O)Nc3cccc(Cl)c3C)s2)c1 | . | 0 | . | . | 10
COc1ccc(S(=O)(=O)N2CCC(NC(=O)OCc3c(Cl)cccc3Cl)CC2)cc1 | 35* | 1 | -7 | -2 | 5
CCN1C(=O)OC2(CCCCC2)C1(C)O (stereo not drawn) | 7 | 0 | . | . | 41*
Cc1ccccc1C(=O)Nc1cccc(C(=O)Nc2ccccc2C(=O)O)c1 | 2 | 0 | 18 | 3 | 33*
CC(NC(=O)c1ccc2c(c1)sc1nc(-c3ccccc3)cn12)C12CC3CC(CC(C3)C1)C2 (stereo not drawn) | . | 2 | . | . | -9
Cc1cc(C(F)(F)F)n(-c2nc(C(=O)O)cs2)n1 | -3 | 0 | -4 | 1 | -4
O=C(COC(=O)CCN1C(=O)C2CC=CCC2C1=O)NCCc1ccc(F)cc1 (stereo not drawn) | 37* | 0 | -5 | -3 | -11
COc1cc(NC(=O)Cn2cnc(S(=O)(=O)N3CCOCC3)c2)cc(OC)c1OC | 45* | -1 | -28 | -2 | -7
CCCc1ccc(OCC(=O)Nc2sc(C(=O)OCC)c(C)c2C(=O)OCC)cc1 | . | 0 | . | . | 2
N#CC(C#N)=C1C=C2C=C(N3CCCCC3)CCC2CC1 (stereo not drawn) | 87* | 132* | 22 | ? | -18
CCN(Cc1ccccc1)C(=O)c1cc2ccc3cccnc3c2[nH]1 | . | 0 | . | . | -5
O=C(CCN1CCc2ccccc2C1)Nc1cccc(F)c1 | 60* | 3 | -27 | -4 | .
CC1CCCCC1NC(=O)Cn1cccc1C(=O)c1ccccc1 (stereo not drawn) | -10 | 0 | -9 | -5 | 35*
CC1C(=O)N(Cc2ccc([N+](=O)[O-])cc2)c2ccccc2N1C(=O)c1c(F)cccc1F (stereo not drawn) | -6 | -1 | 8 | 4 | -4
COc1ccccc1C1CCN(Cc2ccccc2Cl)CC1 | 92* | 3 | -15 | 0 | -33
c1ccc(-c2csc3nnc(SCc4ccc5c(c4)OCCO5)n23)cc1 | 10 | 1 | -7 | -3 | 43*
Cc1c(NC(=O)C(F)(F)F)ccc2nc3c(=O)n(C)c(=O)n(C)c3nc12 | . | 1 | . | . | 1
Cc1ccc(NC(=O)c2ccc(CN3CC(=O)N4CCCCC4C3=O)cc2)cc1 (stereo not drawn) | . | -1 | . | . | 0
CCCCOC(=O)/C(=C\c1ccc([N+](=O)[O-])o1)NC(=O)c1ccccc1 | -14 | 0 | 15 | 0 | 36*
CCOC(=O)c1c(C)[nH]c(C)c1S(=O)(=O)N(C)CC(=O)N1CCN(c2cccc(C)c2C)CC1 | . | 0 | . | . | 3
Cn1c(=O)c2sccc2n2c(CCCC(=O)NCc3ccccc3)nnc12 | . | 0 | . | . | .
SMILES | D2 antag | D2 ag-1 | D2 PAM-1 | D2 ag-2 | D2 PAM-2
COc1cccc(C(=O)NC2CC3CCCC(C2)N3Cc2ccc(F)cc2)c1 (stereo not drawn) | . | . | -22 | -1 | .
Cc1ccc(NC(=O)CCc2nc3cccnc3n2-c2ccccc2)cc1Cl | . | -1 | . | . | 1
Cc1ccc(C(=O)NCCN2CCCC2)cc1 | 8 | 0 | -17 | -3 | -31
O=C(Nc1ccccc1C(F)(F)F)c1cc(-c2cccc(O)c2)on1 | -15 | 1 | -7 | 0 | -10
O=C(NCC(c1cccs1)N1CCOCC1)c1ccccc1NS(=O)(=O)c1cc([N+](=O)[O-])ccc1Cl (stereo not drawn) | 33* | -1 | -8 | -2 | 12
CC1CCN(CCn2c(=S)[nH]c3ccccc3c2=O)CC1 | 31* | 0 | -25 | 5 | -12
COC(=O)c1[nH]c2c(c1C)C(=O)CC(c1ccc(C)cc1)C2 (stereo not drawn) | 32* | 0 | -16 | 1 | -1
COc1ccc(-n2c(SCC(=O)N3CCOCC3)nc(O)cc2=O)cc1 | . | . | 10 | -1 | 1
C#CCN(C)Cc1ccccc1 | 32* | -2 | -9 | 4 | 7
Cc1ccc(-n2nc(C)c3c(C(=O)NCc4ccc(F)cc4)cc(C)nc32)cc1 | . | 0 | . | . | -2
CC(NC(=O)COc1ccccc1)C(=O)N1CCN(c2ccccc2)CC1 (stereo not drawn) | 7 | 0 | -14 | -7 | 8
CCOC(=O)/C(=C\c1ccc(OC)c(OC)c1)C(=O)c1cccnc1 | 2 | 3 | -5 | -2 | 40*
CN(C)CC/C=C1/c2ccccc2Sc2ccc(Cl)cc21 | 103* | -1 | -36 | -6 | -26
CCN(CC(=O)Nc1cc(Cl)ccc1C)C(=O)C1CC(=O)N(Cc2ccccc2)C1 (stereo not drawn) | 7 | 0 | -13 | 3 | -25
CCN(CC)CCNC(=O)c1ccc(Sc2ccc(C)cc2)c(NC(C)=O)c1 | 54* | -1 | -12 | -7 | -31
CCN(CC)S(=O)(=O)c1cccc(NC(=O)COC(=O)C2=COCCO2)c1 | 30* | 0 | -10 | 0 | -4
Cc1cc(O)ccc1NC(=O)CCN1C(=O)c2ccc([N+](=O)[O-])cc2C1=O | 27 | -1 | 73* | ? | 4
c1ccc(-c2ncc(CN3CCN(c4ccccn4)CC3)[nH]2)cc1 | 89* | 10 | -13 | -1 | -25
O=C(O)c1ccccc1OC(C(=O)Nc1cc(Cl)cc(Cl)c1)c1ccccc1 (stereo not drawn) | 36* | 0 | -7 | -1 | -10
COc1ccc(NC(=O)c2ccccc2N(Cc2ccccc2)S(C)(=O)=O)cc1OC | -5 | 0 | -2 | 2 | 37*
COc1ccccc1NC(=O)Nc1nc(CC(=O)Nc2cc(F)ccc2F)cs1 | 14 | 0 | 56* | -2 | -5
CCOc1ccc(C(C)C)cc1S(=O)(=O)Nc1cccc(-c2ccc(N3CCOCC3)nn2)c1 | . | 0 | . | . | 10
CCOC(=O)c1cccc(NC(=O)CC2C(=O)N(c3ccc(Cl)cc3)C(=O)N2C2CCCC2)c1 (stereo not drawn) | . | 2 | . | . | -1
